Screening data (PubChem BioAssay)
JMJD2A Tudor inh: qHTS Assay for Inhibitors of JMJD2A-Tudor Domain. hit rate 4.4% among 390,000. Potency, µM (top dose mostly 114 µM), for inactives: at the top dose activity change, negative = inhibition, actives largely listed as inhibitors. AlphaScreen JMJD2A-Tudor / H3K4me3 peptide binding. AID 504339, 2011. Lysine-specific demethylase 4A (Homo sapiens), O75164; also: % is scaled to controls: 0 for no effect and ±100 for the full control effect; nearly all actives have a fitted effect of over 50% in size
BAZ2B block: qHTS Assay for Inhibitors of BAZ2B. Bromodomain adjacent to zinc finger domain protein 2B (Homo sapiens), Q9UIF8. AlphaScreen BAZ2B-H3K14Ac peptide displacement. Potency, µM (highest dose often 114 µM), for inactives: at the highest dose activity change, negative = inhibition, actives largely listed as inhibitors. hit rate 4.4% among 360,000. AID 504333, 2011; also: % is scaled to controls: 0 for no effect and ±100 for the full control effect; nearly all actives have a fitted effect of over 60% in size
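AlphaScreen displacement of biotin-H3(5-23)K14Ac peptide (50 nM final) from BAZ2B (50 nM final) in PBS pH 7.4, 0.01% Tween-20; complex preformed 30 min RT, then compounds (top 110 uM) 30 min RT, beads 20 min dark.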
G9a block: qHTS Assay for Inhibitors of Histone Lysine Methyltransferase G9a | hit rate 8.8% among 350,000 | Histone-lysine N-methyltransferase EHMT2 (Homo sapiens), Q96KQ7 | Potency, µM (titrated, usually from 102 µM), inactives show top-dose activity, negative = inhibition, actives largely listed as inhibitors | G9a H3K9 monomethylation, AlphaScreen, 2 h; also: % is scaled to controls: 0 for no effect and ±100 for the full control effect; nearly all actives have a fitted effect of over 75% in size
Target sequence (Q96KQ7 913-1193 limits assumed): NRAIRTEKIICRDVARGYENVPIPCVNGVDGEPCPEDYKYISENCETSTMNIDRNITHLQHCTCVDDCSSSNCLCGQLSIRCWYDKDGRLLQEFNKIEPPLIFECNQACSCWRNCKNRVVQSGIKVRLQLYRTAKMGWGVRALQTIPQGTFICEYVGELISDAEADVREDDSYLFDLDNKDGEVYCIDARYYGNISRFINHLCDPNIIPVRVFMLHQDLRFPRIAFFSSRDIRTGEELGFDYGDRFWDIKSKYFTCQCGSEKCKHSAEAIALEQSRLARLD
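AlphaScreen detection with an anti-monomethyl H3K9 antibody quantified product after a 2 h room-temperature reaction containing 500 nM biotinylated H3K9 peptide, 20 µM SAM and 20 nM enzyme, which had been preincubated 15 min with compound.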
VDR inhibitor: Inhibitors of the vitamin D receptor (VDR): qHTS; Vitamin D3 receptor (Homo sapiens), P11473; VDR-SRC2-3 peptide fluorescence polarization, 2 h; Potency, µM, for the others: max response, negative = inhibition, hits mostly inhibitors; hit rate 0.93% among 400,000; AID 504847, 2011; also: % is scaled to controls: 0 for no effect and ±100 for the full control effect
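Compounds are added to VDR with labelled SRC2-3 coactivator peptide and held 2 h at room temperature. Inhibition of the VDR–peptide interaction is then read as a change in fluorescence polarization.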
HP1b binding inh: HTS for Inhibitors of HP1-beta Chromodomain Interactions with Methylated Histone Tails. Chromobox protein homolog 1 (Homo sapiens), P83916. AlphaScreen HP1-beta / biotin-H3K9me3 peptide binding. Potency, µM (top dose mostly 114 µM), for the others: at the highest dose activity change, negative = inhibition, hits mostly inhibitors. hit rate 0.56% among 390,000. AID 540317, 2011; also: nearly all actives have a fitted effect of over 70% in size
Target sequence (P83916 whole entry, looked up): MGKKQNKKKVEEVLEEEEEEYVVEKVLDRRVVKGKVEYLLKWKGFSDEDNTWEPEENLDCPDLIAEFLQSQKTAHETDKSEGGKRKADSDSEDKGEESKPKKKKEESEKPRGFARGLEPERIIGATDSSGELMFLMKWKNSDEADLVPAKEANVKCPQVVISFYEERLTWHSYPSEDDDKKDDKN
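HP1-beta protein (50 nM final) preincubated 30 min at room temperature with biotinylated H3(1-18)K9me3 peptide (50 nM) in PBS pH 7.4, 0.01% Tween-20, then compound added for 30 min. AlphaScreen streptavidin donor/nickel chelate acceptor beads (10 ug/mL final), 30 min dark, luminescence read.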
PLK1 PBD inh: qHTS for Inhibitors of PLK1-PDB (polo-like kinase 1 - polo-box domain): Primary Screen; Plk1 PBD binding of FITC phosphopeptide, fluorescence polarization; Potency, µM, for the others: max response, negative = inhibition, most hits filed as inhibitors; hit rate 2.8% among 360,000; also: series mostly up to about 57 µM; % is scaled to controls: 0 for no effect and ±100 for the full control effect; nearly all actives have a fitted effect of over 65% in size
* marks the source's active call; other numbers are inactive results; ? = inconclusive; / = not tested or not shown; [ ] = remark or other dose. Most compounds without a hit are left out; they make up all but 11% or so of the library. Calls follow the shape of the dose curve; as a rule, active = well fitted curve in the direction sought with a large enough effect; inconclusive = small, poorly fitted or top-dose-only effect, or another doubt; inactive = no such curve, though single readings can be large; an effect the other way counts as inactive or inconclusive. Potency is read from the fitted curve at half-maximal effect.

SMILES	JMJD2A Tudor inh	BAZ2B block	G9a block	VDR inhibitor	HP1b binding inh	PLK1 PBD inh
NS(=O)(=O)c1ccc(-c2ccc(/C=C3\C(=O)Nc4ccccc43)o2)cc1	/	-38%	/	/	/	/
O=C(c1ccc(NS(=O)(=O)c2ccc(F)cc2)cc1)N1CCCCCC1	-29%	5%	-42%	-9%	-14%	-4%
COc1ccc(OCC(=O)Nc2ccc3c(c2)nc2n3CCSC2)cc1	-13%	-1%	2µM*	-16%	3%	-19%
O=C(O)Cn1cc(/C=N/Nc2ccc([N+](=O)[O-])cn2)c2ccccc21	?	?	45µM*	-22%	?	-1%
COc1cccc(CNC(=O)[C@H](C)NC(=O)C2CCN(S(=O)(=O)c3ccccc3)CC2)c1	?	-6%	-5%	?	7%	27µM*
CSc1ccccc1NC(=O)C1=CC(c2ccc(C)cc2)=NS(=O)(=O)N1C	-35%	?	79µM*	-4%	16%	-8%
CCCCNC(=O)CC1Nc2cc(C)c(C)cc2NC1=O (stereo not drawn)	-21%	-14%	-37%[59 µM]	-8%	16%	/
Cc1c(NC(=S)NC(=O)c2cccc(Cl)c2)c(=O)n(-c2ccccc2)n1C	4%	?	/	-17%	21%	-4%
O=C1OC(c2ccccc2)(c2cc(Br)c(O)c(Br)c2)c2ccccc21 (stereo not drawn)	-36%	/	/	-18%	-21%	24µM*
COc1ccc2c(/C=C/c3cc[n+](C)cc3)c[nH]c2c1	-18%	-8%	50µM*	-13%	-10%	25%
CSc1ncnc2c1ncn2CCCNCCCN1CCCC1=O	/	/	/	/	/	-5%
CCCC1O[C@@H]2CC3C4CCC5=CC(=O)C=C[C@]5(C)C4C(OC(C)=O)C[C@]3(C)[C@]2(C(=O)COC(C)=O)O1 (stereo partly drawn)	18µM*	-7%	8%[59 µM]	?	-17%	19µM*
N#C/C(=N\Nc1cccc(C(F)(F)F)c1)C(=O)c1ccsc1	50µM*	40µM*	40µM*	-5%	-20%	?
O=c1n(Cc2cccc(F)c2)c2ccccc2c2nc(-c3ccccc3)nn12	-12%	-1%	8%[59 µM]	3%	30%	/
CN(C)CCCN(C(=O)CCOc1ccccc1)c1nc2c(F)cccc2s1	-32%	/	22µM*	?	23%	?
C#CCOCCOCCOCCNc1nc(N2CCN(C(=O)[C@H](CCC(=O)O)n3cc(C(N)CC(C)C)nn3)CC2)nc(N2CCN(C(=O)[C@H](CCC(=O)O)n3cc(C(N)CC(C)C)nn3)CC2)n1 (stereo partly drawn)	79µM*	79µM*	10%[12.7 µM]	-12%	23%	5%
C=CC(=O)Nc1cccc(Oc2ccnc3[nH]ccc23)c1	79µM*	/	/	29%	?	-10%
OCCN(CCO)c1ccc(C(c2ccc(Cl)cc2)c2ccc(N(CCO)CCO)cc2Cl)c(Cl)c1	?	?	?	-14%	-8%	-8%
O=C(C[C@H]1C[C@H]2c3cc(NS(=O)(=O)c4ccc(F)cc4)ccc3O[C@H]2[C@H](CO)O1)NCc1ccncc1	/	/	/	/	/	3%
COc1ccccc1-c1nc(C#N)c(N2CCc3ccccc3C2)o1	?	10µM*	?	-6%	?	0%
CN(C)c1ccc(C(=S)N2CCCCCC2)cc1	?	?	8.9µM*	2%	-26%	?
Cc1cc(Nc2ccccc2C(=O)O)n(-c2ccc([N+](=O)[O-])cc2)n1	-17%	-26%	-3%[59 µM]	-15%	40%	1%
CC(C)(C)C1CCC(OCC(O)CN2CCN(c3ccccn3)CC2)CC1 (stereo not drawn)	?	?	32µM*	8%	24%	-23%
COc1cccc(Cn2c(CNC(=O)Cc3cccc(C)c3)nc3cccnc32)c1	-12%	-1%	2%[59 µM]	-2%	11%[57 µM]	/
Cc1cc(C)n(-c2nnc(C)n2/N=C/c2cc(Br)ccc2OCc2ccccc2)n1	-32%	-38%	?	?	8%	-21%
SMILES	JMJD2A Tudor inh	BAZ2B block	G9a block	VDR inhibitor	HP1b binding inh	PLK1 PBD inh
CCOc1ccccc1N1CCN(CC(=O)Nc2ccnn2C2CCCC2)CC1	1%	-16%	0%[2.33 µM]	7%	25%	14%
CC12CCC(C(=O)NCc3ccc4c(c3)OCO4)(C(=O)C1=O)C2(C)C (stereo not drawn)	1%	-22%	45µM*	-9%	28%	-9%
CC(C)n1cnc2c(NCc3ccccc3)cc(N[C@H](C)CO)cc21	56µM*	/	/	-4%	?	-20%
O=C(CNC1CCCCC1)N1CCc2ccccc2C1	3.2µM*	71µM*	-46%[12.7 µM]	-4%	-10%	-2%
Cc1ccc2nc(-c3cccc(S(=O)(=O)N(C)C)c3)cn2c1	-2%	-1%	7%[59 µM]	10%	32%	-18%
CCC(CO)Oc1cc(NCc2ccccc2Cl)c2ncn(C(C)C)c2c1 (stereo not drawn)	50µM*	?	-12%[2.33 µM]	-1%	-22%	-16%
Cc1ccc(C(C)(C)C)cc1S(=O)(=O)Nc1cccc(C(=O)N2CCN(c3ccccn3)CC2)c1	-23%	-7%	?	-27%	-5%	-6%
O=C(Nc1ccc(N2CCOCC2)c(Cl)c1)c1ccc(Cl)cc1	-29%	-33%	-21%[59 µM]	3%	3%	-2%
CC(O)(C#CCN1CCCCCC1)c1ccccc1 (stereo not drawn)	-20%[11.4 µM]	2%	50µM*	-12%	5%	30µM*
CC(C)C(Cl)=NOC(=O)Nc1ccc(S(N)(=O)=O)cc1	-8%	/	/	?	-29%	8.4µM*
Cc1ccc2cc(C)c3nnc(SCc4ccc(C(=O)O)cc4)n3c2c1C	40µM*	?	/	6%	27%	?
CCOc1ccc(N2C(=O)c3ccccc3NC2(C)CC)cc1 (stereo not drawn)	-6%	9%	7%[2.33 µM]	5%	22%	-1%
O=C1OC(/C(=C\Nc2ccc(F)cc2F)[N+](=O)[O-])c2ccccc21 (stereo not drawn)	-20%	-18%	45µM*	-12%	46%	-26%
O=C(CCc1c[nH]c2ccccc12)NCc1ccncc1	-2%	0%	50µM*	-6%	11%	-6%
CNc1oc(-c2ccccc2)nc1C#N	-10%	-31%	-19%[12.7 µM]	4%	2%	-3%
C[C@H](NC(=O)Cc1cc(F)cc(F)c1)C(=O)N[C@@H](C(=O)OC(C)(C)C)c1ccccc1	/	/	/	-1%	/	/
O=C(c1ccccc1Br)N1CCCC(c2nc(-c3cccs3)no2)C1 (stereo not drawn)	-20%	-22%	-48%	-24%	25%	-8%
